Data on eight molecules can be found in PubChem BioAssay (NCI).

The structures appear in SMILES notation. The panel holds about 83,000 compounds, 20% with a hit somewhere; the sample as a whole holds those more often.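 How to read the values: 0–100, growth inhibition (40 = 60% inhibited); 0, no net growth; -100 to 0, cell death (-40 = 40% of starting cells died; -100 = all dead).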 Unmarked numbers belong to inactive results. The source made the active and inactive calls. How the source made its calls: active means growth percent below 10; inactive means the rest.

Common to all, as to experiment: NCI-60 one-dose screen, 48 h (100 = growth as untreated, 0 = no growth, -100 = all killed)
Holding throughout (conditions): 10 µM unless noted

Test [1] deals with NCI-H23 lung.
For test [2], the system named is NCI-H226 lung.
Test [3] concerns NCI-H322M lung.
In test [4] the test system is HOP-62 NSCLC.
Test [5] concerns NCI-H460 lung.
Test [6] relates to NCI-H522 lung.
The subject of test [7] is A549/ATCC NSCLC.
Test [8] deals with 786-0 renal.
The test system of test [9] is COLO 205 colon.
Test [10] deals with DU-145 prostate.
Test [11] concerns K-562 leukemia.
Test [12] deals with MALME-3M melanoma.
Test [13] concerns MDA-MB-231 breast.
Test [14] relates to RXF 393 renal.
Test [15] relates to SF-268 CNS.
For test [16], the system named is SF-295 CNS.
Test [17] concerns SF-539 CNS.
The test system of test [18] is UACC-257 melanoma.
The test system of test [19] is M14 melanoma.

As to `CCN(CC)CCNC(=O)n1cc(-c2ccncc2)c(-c2cc(Cl)cc(OC)c2)n1`, the growth in [1] was 80.1%; in test [2] it was 38.7%; in [3], 114%; in test [4], 35.9%; in test [5], 97.9%; in test [6], 92.3%. Moreover, the growth was 49.5% in [7]; 71.5% in test [8]; 46.2% in test [9]; 81.3% in test [10]; 66.7% in test [11]; 111% in test [12]. The growth was 82.8% in test [13]; 61.8% in test [14]; 73.9% in [15]; 80.3% in [16]; 44% in test [17]; 89.4% in test [18]. Further, the growth in test [19] is 108%.

On to `Cc1cc(N)cc(C)c1-c1c(Br)cc(N)cc1Br`, for which the growth was 50.9% in test [1]; 69.2% in [2]; 18.8% in test [3]; 25.1% in test [4]; 17.4% in test [5]; -9.5% (active) in test [6]. Also, the growth in test [7] is 25.2%; in test [8] it was 26.7%; in test [9], 11.9%; in test [10], 28.6%; in [11], 8.58% (active); in [12], 14%. The growth in [13] is 42.6%; in [14], -22.9% (active); in test [15], 41.4%; in [16], -14% (active); in [17], 15.3%; in [18], 62%. Also, the growth in [19] was 10.8%.

`Cc1csc(N/N=C/c2ccncc2)n1`: the growth in test [1] was 100%; in test [2], 95.9%; in [3], 109%; in test [4] it was 99.1%; in test [5], 101%; in test [6], 72.9%. Also, the growth in [7] was 68.8%; in test [8] it was 88.4%; in [9], 107%; in test [10], 108%; in test [11] it was 94.1%; in test [12], 117%. In addition, the growth is 102% in [13]; 99.5% in test [14]; 114% in test [15]; 108% in test [16]; 106% in test [17]; 78.1% in test [18]. Also, the growth in test [19] is 100%.

In the case of `O=C(/C=C/c1cn(-c2ccccc2)nc1-c1ccccc1)OCc1cn(-c2cccc([N+](=O)[O-])c2)nn1`, the growth in test [1] was 91.4%; in [2], 97.1%; in test [3] it was 94.7%; in test [4] it was 81.7%; in [5], 93.7%; in [6] it was 60.4%. The growth in test [7] was 67.8%; in test [8], 91.2%; in test [9] it was 89.5%; in test [10] it was 103%; in test [11] it was 76.2%; in test [12], 97.9%. For the same molecule, the growth in test [13] was 72.8%; in test [14], 105%; in test [15], 93.3%; in test [16], 97.8%; in [17], 89.2%; in [18] it was 44.9%. In addition, the growth in test [19] was 91.3%.

On to `CCCCCCCCCCCCCCCCCC(=O)[O][Sn]([CH2]CCC)([CH2]CCC)[CH2]CCC`, for which the growth in test [1] is -81.7% (active); in test [2], -74.6% (active); in [3], -91.4% (active); in test [4], -89.5% (active); in [5], -88.9% (active); in test [6], -54.3% (active). Further, the growth in test [7] was -84.1% (active); in test [8], -100% (active); in test [9], -80.9% (active); in test [10], -100% (active); in [11], -42.8% (active); in test [12] it was -85.9% (active). In addition, the growth in [13] was -57.8% (active); in [14], -98% (active); in [15], -92.8% (active); in [16] it was -85.3% (active); in test [17], -81.6% (active); in test [18] it was -86.1% (active). For the same molecule, in test [19], the growth is -91.1% (active).

Turning to `Cc1ccc([C@H]2c3[nH]c4ccccc4c3C[C@H]3C(=O)N(CCCCCCC(=O)NO)CC(=O)N23)cc1`, the growth in [1] was 63.8%; in test [2], 94.2%; in test [3] it was 55.6%; in test [4], 52.9%; in [5], 48.7%; in test [6], 24.2%. For the same molecule, the growth is 85.6% in [7]; 82.1% in test [8]; 47.3% in test [9]; 60.5% in test [10]; 20.2% in [11]; 19.5% in test [12]. For the same molecule, the growth in [13] was 44.4%; in test [14], 51.5%; in test [15] it was 68.6%; in test [16], 67.4%; in test [17], 52.6%; in [18], 50.5%. For the same molecule, in test [19], the growth is 43.6%.

With `Fc1ccc(-c2cnc3nonc3n2)c(F)c1`, the growth in test [1] was 88.7%; in [2] it was 102%; in [3] it was 98.4%; in [4] it was 93.7%; in [5], 107%; in [6] it was 84%. For the same molecule, the growth in test [7] was 109%; in test [8], 104%; in test [9], 92.5%; in test [10], 100%; in test [11], 68%; in test [12], 105%. The growth in test [13] was 78%; in test [14] it was 111%; in test [15], 84.8%; in [16], 109%; in test [17] it was 98.6%; in [18], 96.6%. Moreover, the growth in test [19] is 97.2%.

As to `CCN1C(=O)C(C)C=C(C)C=C1C` (configuration not stated), the growth in test [1] is 102%; in test [2], 102%; in test [3], 108%; in test [4] it was 105%; in test [5] it was 113%; in test [6], 84.5%. In addition, the growth in test [7] was 105%; in [8], 115%; in test [9], 104%; in test [10], 90.7%; in [11], 95.3%; in test [12] it was 104%. For the same molecule, the growth in test [13] is 112%; in test [14] it was 106%; in [15], 103%; in test [16], 59.8%; in test [17] it was 112%; in test [18] it was 107%. Also, in test [19], the growth is 120%.
